How the values were obtained:
Conditions in all cases: concentration: 1 μM,replicates: in singlicate; n = 1
PIK3C2G = tested on: PIK3C2G
PIK3CA = tested on: PIK3CA
PIK3CB = tested on: PIK3CB
PIK3CD = tested on: PIK3CD
PIK3CG = tested on: PIK3CG
PIK4CB = tested on: T1, PIK4CB
T1 construct: gene PI4KB

PIKFYVE = tested on: PIKFYVE
PIM1 = tested on: PIM1
PIM2 = tested on: PIM2
PIM3 = tested on: PIM3
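Note: KINOMEscan kinase panel screen.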

| SMILES | %Inh (PIK3C2G) [%] | %Inh (PIK3CA) [%] | %Inh (PIK3CB) [%] | %Inh (PIK3CD) [%] | %Inh (PIK3CG) [%] | %Inh (PIK4CB) [%] | %Inh (PIKFYVE) [%] | %Inh (PIM1) [%] | %Inh (PIM2) [%] | %Inh (PIM3) [%] |
| --- | --- | --- | --- | --- | --- | --- | --- | --- | --- | --- |
| Cn1ccc2ncnc(Oc3ccc(NC(=O)Nc4cnn(C(C)(C)C)c4)c(Cl)c3)c21 | 8 | 10 | 0 | 14 | 7 | 0 | 0 | 0 | 7 | 0 |
| COC(=O)c1cccc(NC(=O)NC2CCN(c3ccnc(NCc4ccc(F)cc4)n3)CC2)c1 [GSK1379860] | 0 | 0 | 0 | 61 | 0 | 0 | 57 | 0 | 0 | 0 |
| CCN1CCN(CCCC(=O)Nc2n[nH]c3nc(-c4ccc(O)cc4)c(Br)cc23)CC1 [SB-731579] | 16 | 0 | 0 | 44 | 6 | 16 | 14 | 57 | 89 | 72 |
| CSc1nccc(-c2c(-c3ccc(F)cc3)ncn2CCCN2CCOCC2)n1.Cl [SB-217146] | 0 | 17 | 0 | 0 | 0 | 5 | 14 | 35 | 0 | 9 |
| O=C(Nc1cccc(Oc2ccc3nccn3n2)c1)Nc1cccc(C(F)(F)F)c1 | 0 | 0 | 0 | 5 | 18 | 0 | 0 | 0 | 10 | 0 |
| COc1ccc(Nc2nccc(N3CCC(NC(=O)c4cccc(C#N)c4)C3)n2)cc1 (stereo not drawn) [GSK1379730] | 0 | 0 | 0 | 25 | 0 | 0 | 0 | 0 | 0 | 0 |
| O=C(Nc1n[nH]c2cc(-c3ccco3)ccc12)C1CC1 [SB-737447] | 17 | 0 | 0 | 0 | 0 | 18 | 1 | 6 | 0 | 22 |
| Cc1n[nH]c2cc(Nc3ccnc(Nc4cccc(CN5CCOCC5)c4)n3)ccc12 [GW682569] | 0 | 3 | 7 | 9 | 6 | 81 | 23 | 0 | 0 | 0 |
| COc1cc(Nc2nccc(N3CCC(NC(=O)c4cccc(C#N)c4)C3)n2)cc(OC)c1OC (stereo not drawn) [GSK1379751] | 0 | 0 | 0 | 0 | 0 | 3 | 9 | 0 | 0 | 0 |
| COc1cccc(CNC(=O)NC2CCN(c3ccnc(Nc4cc(OC)c(OC)c(OC)c4)n3)C2)c1 (stereo not drawn) [GSK1379765] | 0 | 0 | 83 | 35 | 0 | 67 | 0 | 0 | 0 | 0 |
| COc1cc2ncn(-c3cc(OCC4CCCCC4)c(C(N)=O)s3)c2cc1OC [GSK204559] | 38 | 0 | 0 | 0 | 5 | 0 | 0 | 0 | 0 | 11 |
| CC(=O)c1c(-c2ccncc2)[nH]c(-c2ccncc2)c1C [GW493036] | 0 | 0 | 0 | 38 | 0 | 0 | 26 | 11 | 0 | 9 |
| COc1cccc(OC)c1C(=O)Nc1cccc(-c2nn3ccccc3c2-c2ccnc(Nc3cccc(F)c3)n2)c1 [GSK361065] | 24 | 0 | 0 | 1 | 0 | 0 | 42 | 10 | 0 | 13 |
| CN(c1ccccc1CNc1nc(Nc2ccc3c(c2)CC(=O)N3)ncc1C(F)(F)F)S(C)(=O)=O | 0 | 0 | 0 | 0 | 0 | 0 | 38 | 0 | 0 | 0 |
| CC(C)S(=O)(=O)N1CCN(Cc2ccc3c(c2)nc(NC(=O)c2ccsc2)n3C[C@H](O)c2ccccc2)CC1 [GW635815] | 0 | 0 | 0 | 21 | 0 | 0 | 0 | 8 | 0 | 7 |
| CC(C)c1nc(-c2cccc(NS(=O)(=O)c3ccccc3)c2)c(-c2ccnc(Nc3ccc4c(c3)CN(C)CC4)n2)s1 [GSK1649598] | 0 | 10 | 11 | 25 | 4 | 33 | 56 | 28 | 0 | 18 |
| COc1cc2nccc(Nc3ccc(Oc4ccccc4)cc3)c2cc1OC.Cl [GI261656] | 0 | 0 | 0 | 0 | 0 | 0 | 5 | 0 | 0 | 0 |

| SMILES | %Inh (PIK3C2G) [%] | %Inh (PIK3CA) [%] | %Inh (PIK3CB) [%] | %Inh (PIK3CD) [%] | %Inh (PIK3CG) [%] | %Inh (PIK4CB) [%] | %Inh (PIKFYVE) [%] | %Inh (PIM1) [%] | %Inh (PIM2) [%] | %Inh (PIM3) [%] |
| --- | --- | --- | --- | --- | --- | --- | --- | --- | --- | --- |
| C[C@@H](Oc1cc(-n2cnc3ccc(-c4ccncc4)cc32)sc1C(N)=O)c1ccccc1Cl [GSK483724] | 6 | 53 | 68 | 87 | 97.7 | 79 | 95.1 | 46 | 64 | 23 |
| Cc1cccc(-c2nc(Nc3ccncc3)c3sccc3n2)n1 [GW869641] | 40 | 33 | 28 | 46 | 23 | 31 | 86 | 27 | 3 | 13 |
| C[C@@H](Oc1cc(-n2cnc3cc(-c4ccncc4)ccc32)sc1C(N)=O)c1ccccc1Cl [GSK479719] | 0 | 0 | 0 | 0 | 0 | 0 | 27 | 0 | 0 | 0 |
| Cc1ccc(Nc2ccnc(Nc3ccc4c(c3)CS(=O)(=O)C4)n2)cc1O.Cl [GW579362] | 42 | 2 | 0 | 0 | 31 | 67 | 0 | 29 | 0 | 5 |
| OCCn1cc(-c2cnc3nnn(Cc4ccc5ncccc5c4)c3n2)cn1 | 0 | 0 | 0 | 0 | 0 | 0 | 40 | 1 | 0 | 10 |
| O=C1NCCc2[nH]c(-c3ccncc3)cc21 | 0 | 7 | 45 | 0 | 12 | 20 | 38 | 28 | 23 | 37 |
| C[C@@H](Oc1cc(-n2cnc3cc(-c4cnn(C)c4)ccc32)sc1C(N)=O)c1ccccc1Cl [GSK580432] | 0 | 0 | 0 | 32 | 24 | 0 | 61 | 20 | 0 | 18 |
| O=C(Nc1ccc(Oc2ccc3nc(NC(=O)C4CC4)cn3n2)c(F)c1)c1cccn(-c2ccccc2)c1=O | 0 | 0 | 0 | 0 | 0 | 0 | 4 | 5 | 8 | 0 |
| O=C(Nc1ccccc1)c1cccc(Oc2ccc3nccn3n2)c1 | 6 | 0 | 0 | 11 | 0 | 68 | 0 | 0 | 5 | 0 |
| CC(C(=O)NC1CCN(c2ccnc(Nc3ccc(F)cc3)n2)C1)c1ccc(Cl)cc1 (stereo not drawn) [GSK1379713] | 0 | 0 | 0 | 15 | 0 | 0 | 9 | 9 | 0 | 0 |
| Cn1ccc2ncnc(Oc3ccc(NC(=O)Nc4cncc(C(F)(F)F)c4)c(Cl)c3)c21 | 0 | 0 | 0 | 0 | 0 | 0 | 0 | 3 | 1 | 0 |
| O=c1[nH]cc(-c2ccc(O)cc2)c2sc(-c3ccncc3)cc12 [GSK1033723] | 20 | 0 | 13 | 39 | 7 | 0 | 0 | 0 | 13 | 0 |
| COC(=O)c1cccc(NC(=O)NC2CCN(c3ccnc(Nc4cc(OC)c(OC)c(OC)c4)n3)C2)c1 (stereo not drawn) [GSK1379767] | 0 | 0 | 9 | 35 | 21 | 47 | 28 | 17 | 0 | 0 |
| N#Cc1cccc(C(=O)NC2CCN(c3ccnc(Nc4ccc(F)cc4)n3)C2)c1 (stereo not drawn) [GSK1379708] | 0 | 0 | 0 | 0 | 0 | 0 | 0 | 0 | 0 | 0 |
| NC(=O)c1ccc(-c2cc3ncnc(SCC(=O)O)c3s2)cc1 | 20 | 0 | 15 | 0 | 0 | 0 | 42 | 7 | 22 | 22 |
| CS(=O)(=O)c1cccc(CNc2nc(Nc3ccc4c(c3)[C@@H]3C[C@@H]4CNC3=O)ncc2C(F)(F)F)c1 | 0 | 0 | 0 | 0 | 0 | 0 | 24 | 0 | 0 | 0 |
